Here are results for 5 compounds from PubChem BioAssay.

The source made the active and inactive calls.

Experiment [1] has as its system Human papillomavirus type 1a protein E7 (residues 44-93). The experiment can be described thus: HPV1a E7 fragment binders on microarrays, primary screen, biochemical, small-molecule microarray, residues 44-93, 635 nm fluorescence (AID 1108).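 Also: E7 fragment applied at 1 µg/mL in TBST for 1 h at 4 C; score combines spot fluorescence with its signal to noise ratio.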 To be noted: small-molecule microarray binding, fluorescence 635 nm; higher = more signal.
Experiment [2] in a line: modulators of HCV replicon luciferase signal, primary screen, HCV replication inhibitor project, Huh7 cells, luciferase reporter (AID 1109).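 Also: huh7 hepatoma cells harbouring a luciferase neomycin HCV replicon reporter; luciferase luminescence as measure of HCV replicon replication; test concentration not given here.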 The settings on record: 48 h, higher = more signal. In general terms: A replicon is a self-replicating genome or part of one, used to study replication in cells.
Experiment [3] addresses Left-right determination factor 2 (Homo sapiens) (UniProt O00292). The experiment can be described thus: LEFTY2 binders on small-molecule microarrays, primary screen, biochemical, small-molecule microarray, 635 nm fluorescence scan (AID 1110). The settings on record: LEFTY2 binding, higher = more signal.
Experiment [4] has as its target Calmodulin-1 (Homo sapiens) (UniProt P0DP23). The experiment can be described thus: CALM1 binders on microarrays, EGTA buffer, profiling panel, biochemical, small-molecule microarray, Cy5-labelled CALM1 (AID 1111).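 Also: labelled calmodulin applied in Tris saline Tween buffer holding calcium plus EGTA and DTT.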 To be noted: Cy5-CALM1 binding fluorescence, higher = more signal.
Experiment [5] shares this target. The experiment can be described thus: calcium-bound CALM1 binders on microarrays, profiling panel, artefact control for SMM control-protein annotation, biochemical, small-molecule microarray, Cy5-labelled CALM1, plus calcium (AID 1112).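 Also: score merges spot fluorescence with signal to noise from triplicate slides.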 The settings on record: Cy5-CALM1 binding fluorescence, higher = more signal.
The nature of experiment [6]: small-molecule microarray binders of probe aWnt5a, primary screen, biochemical, biotinylated probe, 635/667 nm fluorescence (AID 1113).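 Also: score merges 667 nm fluorescence intensity with signal-to-noise per printed feature.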 To be noted: higher = more signal.
Experiment [7] can be described thus: small-molecule microarray binders of probe aShh, primary screen, biochemical, biotinylated probe, 635/667 nm fluorescence (AID 1114).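 Also: probe is biotin-labelled aShh protein from a stem cell growth factor screen; measures binding of labelled protein to compounds printed on the slide; score merges feature fluorescence at 667 nm with signal-to-noise.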 To be noted: higher = more signal.
Experiment [8] in a line: small-molecule microarray binders of probe aNog, primary screen, biochemical, biotinylated probe, 635/667 nm fluorescence (AID 1115).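 Also: probe is biotinylated aNog protein used at 0.15 µg/mL for 1 h at 4 C; z-score combines 667 nm fluorescence of each spot with its signal to noise.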 To be noted: higher = more signal.
Experiment [9] concerns the target Torsin-1A-interacting protein 1 (Homo sapiens) (UniProt Q5JTV8). The experiment can be described thus: LAP1 binders from COS7 cell lysate, primary screen, small-molecule microarray, 635/667 nm fluorescence (AID 1116). The settings on record: COS7-hLAP1 lysate binding, 635 nm fluorescence, higher = more signal.
Experiment [10] concerns the target Alpha-bungarotoxin (Bungarus multicinctus) (UniProt P60615). The experiment can be described thus: alpha-bungarotoxin binders on microarray, profiling panel, artefact control for SMM control protein annotation, biochemical, small-molecule microarray, Alexa647 label, 635/667 nm fluorescence (AID 1117). To be noted: alpha-BTX-A647 binding fluorescence, higher = more signal.

The target of a further experiment is Albumin (Bos taurus) (UniProt P02769). The experiment can be described thus: bovine serum albumin binders on microarray, profiling panel, artefact control for SMM control protein annotation, biochemical, small-molecule microarray, Alexa647 label, 635/667 nm fluorescence (AID 1118).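 Also: score merges 667 nm emission intensity and signal-to-noise per printed compound spot.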 The settings on record: BSA-A647 binding, fluorescence 635 nm, higher = more signal.

Experiment [11] can be described thus: small-molecule microarray binders of probe aXIP, primary screen, biochemical, NeuroSMM set, 635/667 nm fluorescence (AID 1119).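 Also: probe is the protein aXip251-270 applied at 1 µg/mL to compound-printed slides; binding of probe to printed compounds measured as 667 nm fluorescence plus signal to noise.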 To be noted: higher = more signal, called active from +8 up or from −8 down.
Experiment [12] can be described thus: small-molecule binders of probe aNOTCH3, primary screen, biochemical, small-molecule microarray, 635/667 nm fluorescence (AID 1120).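 Also: probe is a biotin-tagged antibody raised against NOTCH3 rather than NOTCH3 protein; score merges spot fluorescence near 667 nm with spot signal to noise.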 To be noted: higher = more signal.
A short description of experiment [13]: small-molecule binders of probe aNOTCH2, primary screen, biochemical, small-molecule microarray, 635/667 nm fluorescence (AID 1121).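 Also: score merges feature fluorescence read at 667 nm with its signal to noise.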 The settings on record: higher = more signal.
The target of experiment [14] is Carbonic anhydrase 2 (Homo sapiens) (UniProt P00918). The experiment can be described thus: CAII small-molecule binders, profiling panel, biochemical, small-molecule microarray, Alexa647-labelled CAII (AID 1122). To be noted: CAII-A647 binding fluorescence, higher = more signal.
Experiment [15] can be described thus: COS7 lysate on small-molecule microarray, probe aHis, 635 nm (AID 1123).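 Also: z-score combines 667nm fluorescence intensity with signal-to-noise per printed compound spot.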 The settings on record: COS7 cell lysate, fluorescence, higher = more signal.
Experiment [16] is described as follows: compound binding in COS7 lysate, probe aLAP1, primary screen, cell lysate, small-molecule microarray (AID 1124).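 Also: lysate comes from COS7 cells expressing LAP1 and is applied at 0.3 µg/mL; score merges spot fluorescence near 667 nm with signal-to-noise over triplicate slides.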 To be noted: probe aLAP1, fluorescence, higher = more signal.
Another experiment relates to Sam68 (KHDRBS1). The experiment can be described thus: Sam68 small-molecule binders, primary screen, biochemical, small-molecule microarray, 635 nm fluorescence (AID 1125).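 Also: score merges 667 nm channel intensity with signal to noise over triplicate slides.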 To be noted: small-molecule microarray binding, higher = more signal.
Experiment [17] deals with Chordin-like protein 2 (CHRDL2). The experiment can be described thus: CHRDL2 small-molecule binders, primary screen, biochemical, small-molecule microarray, 635 nm fluorescence (AID 1126).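 Also: printed compound slides probed with Chrdl2 protein at 4 µg/mL for 1 h at 4 C; score merges 667 nm emission intensity with signal to noise over three replicate slides.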 To be noted: small-molecule microarray binding, fluorescence 635 nm; higher = more signal.
Experiment [18] has as its target Concanavalin-A (Canavalia ensiformis) (UniProt P02866). The experiment can be described thus: ConA small-molecule binders, primary screen, artefact control for SMM control protein annotation, biochemical, small-molecule microarray, Alexa647 label, 635 nm (AID 1127).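 Also: z combines 667 nm emission intensity with signal-to-noise across three replicate slides.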 The settings on record: ConA-A647 binding fluorescence, higher = more signal.

Sequence of Torsin-1A-interacting protein 1 (Homo sapiens) (Q5JTV8 whole entry, looked up): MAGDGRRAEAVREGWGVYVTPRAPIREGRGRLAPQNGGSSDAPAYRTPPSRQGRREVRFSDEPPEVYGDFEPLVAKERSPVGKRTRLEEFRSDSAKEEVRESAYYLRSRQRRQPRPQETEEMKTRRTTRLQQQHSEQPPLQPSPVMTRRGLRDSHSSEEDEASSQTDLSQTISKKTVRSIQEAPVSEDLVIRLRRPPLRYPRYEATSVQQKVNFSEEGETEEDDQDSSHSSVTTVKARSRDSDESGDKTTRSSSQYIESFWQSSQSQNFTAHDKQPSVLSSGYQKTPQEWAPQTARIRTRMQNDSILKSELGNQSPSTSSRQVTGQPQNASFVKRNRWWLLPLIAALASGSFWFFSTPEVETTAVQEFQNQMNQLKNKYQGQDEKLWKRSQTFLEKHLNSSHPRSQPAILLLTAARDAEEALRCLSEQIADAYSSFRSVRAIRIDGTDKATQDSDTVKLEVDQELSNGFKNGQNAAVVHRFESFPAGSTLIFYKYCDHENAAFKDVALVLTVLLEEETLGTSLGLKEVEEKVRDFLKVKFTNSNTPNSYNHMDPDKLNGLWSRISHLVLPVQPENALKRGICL
Sequence of Concanavalin-A (Canavalia ensiformis) (P02866 whole entry, looked up): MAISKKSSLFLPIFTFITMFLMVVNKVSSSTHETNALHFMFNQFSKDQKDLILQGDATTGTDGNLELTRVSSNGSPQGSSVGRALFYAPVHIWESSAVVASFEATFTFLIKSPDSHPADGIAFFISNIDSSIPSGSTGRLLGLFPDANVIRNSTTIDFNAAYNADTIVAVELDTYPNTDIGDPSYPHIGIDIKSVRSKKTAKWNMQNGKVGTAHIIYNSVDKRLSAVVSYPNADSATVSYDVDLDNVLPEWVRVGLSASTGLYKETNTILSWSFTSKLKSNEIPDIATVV
Sequence of Albumin (Bos taurus) (P02769 whole entry, looked up): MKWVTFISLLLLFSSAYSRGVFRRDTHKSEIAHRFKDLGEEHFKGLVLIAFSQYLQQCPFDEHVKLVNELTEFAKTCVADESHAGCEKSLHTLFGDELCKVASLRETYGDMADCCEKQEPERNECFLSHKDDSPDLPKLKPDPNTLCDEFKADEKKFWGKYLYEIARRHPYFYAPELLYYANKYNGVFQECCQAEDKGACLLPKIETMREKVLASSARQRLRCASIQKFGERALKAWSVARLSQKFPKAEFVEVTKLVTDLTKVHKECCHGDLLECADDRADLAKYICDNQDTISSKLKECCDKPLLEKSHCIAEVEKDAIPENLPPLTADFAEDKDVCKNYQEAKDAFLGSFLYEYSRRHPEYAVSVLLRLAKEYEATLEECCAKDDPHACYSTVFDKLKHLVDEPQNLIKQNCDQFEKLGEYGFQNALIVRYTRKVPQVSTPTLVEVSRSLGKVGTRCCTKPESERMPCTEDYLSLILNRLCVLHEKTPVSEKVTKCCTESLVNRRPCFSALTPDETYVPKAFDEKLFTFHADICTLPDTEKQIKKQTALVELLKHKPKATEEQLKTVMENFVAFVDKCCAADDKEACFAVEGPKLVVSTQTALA
Sequence of Alpha-bungarotoxin (Bungarus multicinctus) (P60615 whole entry, looked up): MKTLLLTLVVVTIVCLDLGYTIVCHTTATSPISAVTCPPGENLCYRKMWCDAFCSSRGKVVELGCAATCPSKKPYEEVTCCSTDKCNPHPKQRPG
Sequence of Left-right determination factor 2 (Homo sapiens) (O00292 whole entry, looked up): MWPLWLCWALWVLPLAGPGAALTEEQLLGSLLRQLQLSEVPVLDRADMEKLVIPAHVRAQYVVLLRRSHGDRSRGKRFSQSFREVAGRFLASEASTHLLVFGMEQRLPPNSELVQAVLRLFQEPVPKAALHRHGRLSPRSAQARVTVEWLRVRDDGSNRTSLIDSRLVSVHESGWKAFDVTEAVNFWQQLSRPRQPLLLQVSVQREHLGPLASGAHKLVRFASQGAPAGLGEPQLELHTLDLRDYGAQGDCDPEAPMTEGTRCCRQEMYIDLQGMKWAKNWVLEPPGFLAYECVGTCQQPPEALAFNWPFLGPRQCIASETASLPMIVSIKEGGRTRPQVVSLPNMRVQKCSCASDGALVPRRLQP

For `CCCCCCCCCCC(O)C1C=CC2C(=O)NC(=O)C2N1Nc1ccccn1` (stereo not given), the composite z-score in experiment [1] is 1.08; in [3], -0.765; in experiment [4], 1.4; in experiment [5], 0.945; in [6], -0.0566; in experiment [7], 0.337. Further, the composite z-score in experiment [8] was 1.7; in [9], -0.0182; in experiment [10], 0.217; with Albumin (Bos taurus) it was 0.616; in [12], 0.0159; in [13] it was 0.0118. Further, the composite z-score was 0.287 in experiment [14]; 1.85 in experiment [15]; -0.0065 in [16]; -0.182 in the experiment on Sam68 (KHDRBS1); -0.9 in experiment [17]; 0.709 in [18]. The z-score in experiment [2] was -2.64. In addition, the composite Z-score in [11] is -0.118 (inactive).

With `O=C1NC(=O)C2C1C=CC(C(O)c1ccc3c(c1)OCO3)N2Nc1ccc(Cl)cc1Cl` (stereo not given), the composite z-score in [1] was -0.85; in experiment [3], -0.0483; in experiment [4], 1.43; in [5] it was 0.527; in experiment [6] it was -0.0846; in experiment [7] it was -0.232. Further, the composite z-score in experiment [8] was 0.265; in experiment [9], 1.73; in experiment [10] it was 0.114; in the experiment with Albumin (Bos taurus), 0.817; in [12] it was 0.144; in [13] it was -0.063. The composite z-score in experiment [14] came out at 0.566; in experiment [15] it was 3.03; in [16], 1.19; with Sam68 (KHDRBS1) it was 0.355; in experiment [17] it was 0.26; in experiment [18], 0.148. In addition, the z-score in [2] was -0.795. For the same compound, the composite Z-score in [11] is 0.549 (inactive).

For `C#CCOC(=O)N[C@H](C=CCCCC)c1ccccc1`, the composite z-score in experiment [1] was -0.0543; in [3], -0.0624; in experiment [4] it was 0.44; in experiment [5], 0.368; in experiment [6], -0.0888; in [7], 0.413. The composite z-score is 1.52 in [8]; 1.51 in experiment [9]; -0.194 in experiment [10]; 1.02 with Albumin (Bos taurus); 0.0077 in experiment [12]; 0.0964 in experiment [13]. The composite z-score in experiment [14] was 0.88; in experiment [15], 3.67; in [16] it was 0.711; in the experiment with Sam68 (KHDRBS1), 0.199; in experiment [17] it was -0.0017; in [18], 0.0429. The compound also yielded a z-score in experiment [2] of -0.498. The composite Z-score in experiment [11] is 0.33 (inactive).

For `C=C(C(=O)CC[C@H](OC(=O)c1cccnc1)c1ccc(OCCO)cc1)C(C)C`, the composite z-score was 1.33 in experiment [1]; 0.242 in experiment [3]; 0.098 in experiment [4]; -1.01 in experiment [5]; -0.0704 in [6]; -0.142 in [7]. Further, the composite z-score in experiment [8] is -0.196; in experiment [9], 1.68; in [10], 1.11; with Albumin (Bos taurus) it was 0.335; in experiment [12], 0.0571; in experiment [13], -0.105. The composite z-score in experiment [14] is 0.695; in [15], 0.706; in experiment [16], 0.296; in the experiment with Sam68 (KHDRBS1), 1.13; in experiment [17] it was 0.274; in experiment [18] it was 1.12. The z-score in [2] was -3.29. The composite Z-score in experiment [11] is -0.496 (inactive).

As to `COC(=O)C(CC#Cc1ccc2c(c1)[C@]1(C(=O)N2)[C@H](c2ccc(OCCO)cc2)N2[C@H](c3ccccc3)[C@H](c3ccccc3)OC(=O)[C@H]2[C@@H]1C(=O)O)C(=O)OC`, the composite z-score in experiment [1] came to 0.324; in experiment [3] it was 0.431; in experiment [4], 1.23; in [5] it was 0.707; in [6], 0.0438; in [7], 0.446. In addition, the composite z-score in [8] is 0.812; in [9], 2.1; in experiment [10], 1.83; with Albumin (Bos taurus), 0.803; in [12], 0.328; in [13] it was 0.224. The composite z-score stood at 0.724 in experiment [14]; 1.37 in experiment [15]; 0.26 in [16]; 1.28 with Sam68 (KHDRBS1); 0.368 in [17]; 1.15 in experiment [18]. This compound displayed a z-score in experiment [2] of -0.442. For the same compound, the composite Z-score in experiment [11] was 0.419 (inactive).
